Vc quorum ag: inducers of Vibrio cholerae quorum light production without autoinducers, primary screen, BH1578 luxS cqsA deficient, single point; hit rate 0.16% among 350,000; V. cholerae BH1578 lux reporter, luminescence, 6 h; activation, % at 18.7 µM; in the data active = activation mostly above about 9.7%, no sharp cut-off
BioA inh: M. tuberculosis BioA enzyme inhibitors, primary screen, biochemical, plate reader, single point, HTS; 7,8-diaminopelargonic acid synthase BioA (Mycobacterium tuberculosis); purified M. tuberculosis BioA enzyme; AID 602481, 2012; inhibition, % at 9.99 µM; hit rate 0.096% among 360,000; in the data active = inhibition above about 40%
FBA Mtb inh: Mtb FBA enzyme inhibitors, primary screen, biochemical, fluorescence, strain H37Rv. purified M. tuberculosis FBA, fluorescence read-out. inhibition, % at 1 µM. hit rate 2.3% among 360,000. AID 588726, 2011;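 also: 0% = vehicle and 100% = reference inhibitor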
Target sequence (P9WQA3 whole entry, looked up): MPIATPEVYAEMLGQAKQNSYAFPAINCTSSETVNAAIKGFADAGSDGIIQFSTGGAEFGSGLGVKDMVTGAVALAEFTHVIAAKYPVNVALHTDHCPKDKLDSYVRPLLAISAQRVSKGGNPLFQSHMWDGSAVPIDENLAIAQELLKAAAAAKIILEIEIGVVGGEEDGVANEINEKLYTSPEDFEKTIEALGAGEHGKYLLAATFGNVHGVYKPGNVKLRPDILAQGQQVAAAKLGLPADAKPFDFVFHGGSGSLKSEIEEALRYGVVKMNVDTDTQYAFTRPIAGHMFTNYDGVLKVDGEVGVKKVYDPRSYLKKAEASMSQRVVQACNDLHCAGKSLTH
GDH-TPI counter-1: GDH-TPI coupling enzyme inhibitors, primary screen, artefact control for M. tuberculosis FBA inhibitor project, biochemical, absorbance, full deck. GDH-TPI coupled enzyme counterscreen, NADH absorbance. inhibition, % at 4.8 µM. hit rate 1.2% among 360,000. AID 588335, 2011; in the data active = inhibition above about 30%;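 also: 0% = DMSO wells and 100% = wells lacking the enzyme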
Mtb FBA inh conf: M. tuberculosis aldolase blockers, biochemical, fluorescence, strain H37Rv, confirmation. shares compounds with FBA Mtb inh. inhibition, % at 1 µM. hit rate 78% among 5,600. AID 651616, 2012. purified M. tuberculosis FBA, fluorescence read-out;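 also: 0% = vehicle wells and 100% = reference inhibitor wells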
GDH-TPI counter-2: GDH-TPI coupling enzyme inhibitors, artefact control for M. tuberculosis FBA inhibitor project, biochemical, fluorescence, high throughput; shares compounds with FBA Mtb inh; GDH-TPI coupled enzyme counterscreen; inhibition, % at 1 µM; hit rate 81% among 5,600; AID 652141, 2013; in the data active = inhibition above about 10%
GDH-TPI dose: GDH-TPI coupling enzyme inhibitors, dose response, artefact control for M. tuberculosis FBA inhibitor project, biochemical, fluorescence, IC50; shares compounds with FBA Mtb inh; GDH-TPI coupled enzyme assay, artifact counterscreen; IC50, µM; hit rate 79% among 170; call rule not given here
Starred values were filed as active, the others as inactive. Hits are enriched below; roughly 3% of the tested compounds scored in any of these assays. Rule as the data show it, unless noted: active = inhibition above about 27%; inactive = the rest.

Screening C[C@@H](NC(=O)C[C@H]1CC[C@@H]2[C@H](COC[C@H](O)CN2C(=O)Nc2ccccc2)O1)c1ccccc1 returned BioA inh -1.
Screening CCc1nnc(NC(=O)C2CCN(S(=O)(=O)Cc3ccccc3)CC2)s1 returned Vc quorum ag inactive, BioA inh -3, FBA Mtb inh 35*, GDH-TPI counter-1 1, Mtb FBA inh conf 86* and GDH-TPI counter-2 69*.
CCN(CC(=O)Nc1ccc2c(c1)OCCO2)S(=O)(=O)c1cccs1 was read as Vc quorum ag inactive, BioA inh -1, FBA Mtb inh 39*, GDH-TPI counter-1 0, Mtb FBA inh conf 75* and GDH-TPI counter-2 71*.
CC(C)n1c(/C=C/c2ccccc2)nc2ccccc21 was read as Vc quorum ag -3, BioA inh 2, FBA Mtb inh 67*, GDH-TPI counter-1 34*, Mtb FBA inh conf 36* and GDH-TPI counter-2 20*.
Screening CCOC(=O)c1[nH]c2cc3c(cc2c1NC(=O)CN1CCC2(CC1)OCCO2)OCO3 returned Vc quorum ag inactive, BioA inh -1, FBA Mtb inh 106*, GDH-TPI counter-1 28, Mtb FBA inh conf 6 and GDH-TPI counter-2 8.
`O=c1oc(C2(O)CCCCC2)cc2ccc(/C=C/c3ccc(F)cc3)cc12` gave Vc quorum ag 0, BioA inh -1, FBA Mtb inh 32*, GDH-TPI counter-1 8, Mtb FBA inh conf 34* and GDH-TPI counter-2 24*.
`O=C1CCC(=O)c2ccc3c4c(ccc1c24)CC3` gave Vc quorum ag 3, BioA inh -1, FBA Mtb inh 42*, GDH-TPI counter-1 32*, Mtb FBA inh conf 12, GDH-TPI counter-2 9 and GDH-TPI dose 3.6*.
Screening CC(C)CC#Cc1ccc2c(c1)O[C@@H](CN(C)S(=O)(=O)c1ccc(F)cc1)[C@H](C)CN([C@@H](C)CO)S2(=O)=O returned BioA inh -1.
COc1cc(COc2ccc3c(C)c(CC(=O)O)c(=O)oc3c2C)cc(OC)c1OC was read as Vc quorum ag inactive, BioA inh 1, FBA Mtb inh 14 and GDH-TPI counter-1 2.
`C[C@H](CO)N1C[C@H](C)[C@H](CN(C)Cc2ccc(C(F)(F)F)cc2)Oc2c(NS(=O)(=O)c3ccccc3)cccc2C1=O` gave BioA inh -2.
COc1ccc(NC(=O)Nc2ccc3c(c2)[C@H]2C[C@H](CC(=O)NCc4ccncc4)O[C@@H](CO)[C@H]2O3)cc1 was read as BioA inh 0.
C[C@@H]1CN([C@@H](C)CO)C(=O)c2cccc(NC(=O)c3ccc(-c4nccs4)cc3)c2O[C@H]1CN(C)CC1CCCCC1 was read as BioA inh -4.
`Cn1c(SCc2cccc(C#N)c2)nc2ccccc2c1=O` gave Vc quorum ag 1, BioA inh 4, FBA Mtb inh 29*, GDH-TPI counter-1 5, Mtb FBA inh conf 8 and GDH-TPI counter-2 7.
For Cc1cccc(NC(=O)CN2C(=O)N/C(=C/c3ccc(C)o3)C2=O)c1 the results were Vc quorum ag -2, BioA inh -1, FBA Mtb inh -1 and GDH-TPI counter-1 29.
Screening N=c1c(C(=O)NCCc2ccccc2)cc2c(=O)n3ccccc3nc2n1Cc1ccco1 returned Vc quorum ag 0, FBA Mtb inh 30*, GDH-TPI counter-1 3, Mtb FBA inh conf active and GDH-TPI counter-2 163*.
For N#C/C(=C\c1ccccn1)c1ccccn1 the results were Vc quorum ag inactive, BioA inh -2, FBA Mtb inh 2 and GDH-TPI counter-1 17.
`CN1CCN(C(=O)C[C@H]2C=C[C@H](NS(=O)(=O)c3cccc(F)c3)[C@H](CO)O2)CC1` gave BioA inh 0.
Screening CCCc1cc(=O)oc2cc(OCc3nn[nH]n3)ccc12 returned Vc quorum ag -1, BioA inh -4, FBA Mtb inh 34*, GDH-TPI counter-1 15, Mtb FBA inh conf 57* and GDH-TPI counter-2 36*.
C=CCNc1nc2ccccc2nc1NS(=O)(=O)c1cccs1 was read as Vc quorum ag 17, BioA inh 0, FBA Mtb inh 4 and GDH-TPI counter-1 27.
`Cc1ccc(/C=C2\OC(=O)c3ccccc32)cc1` gave Vc quorum ag 0, BioA inh -3, FBA Mtb inh 45*, GDH-TPI counter-1 23, Mtb FBA inh conf -2 and GDH-TPI counter-2 -6.
For CC(=O)Nc1cc(-c2cccc(C)c2)cn2c(-c3ccc(S(C)(=O)=O)cc3)cnc12 the results were Vc quorum ag 0, BioA inh -1, FBA Mtb inh 35*, GDH-TPI counter-1 14, Mtb FBA inh conf 1 and GDH-TPI counter-2 -3.
Screening CCOc1ccc(-c2cc(C(=O)OC)nc3c2c(=O)n(C)c(=O)n3C)cc1 returned Vc quorum ag inactive, FBA Mtb inh 33*, GDH-TPI counter-1 9, Mtb FBA inh conf 118* and GDH-TPI counter-2 91*.
`Cc1ccc(C2NC(=O)c3c(sc4c3CCN(C)C4)N2)s1` (stereo unspecified) gave Vc quorum ag inactive, FBA Mtb inh 45*, GDH-TPI counter-1 19, Mtb FBA inh conf 69* and GDH-TPI counter-2 71*.
CCCN(C)C[C@@H]1Oc2ncc(C#Cc3ccc(OC)c(OC)c3)cc2C(=O)N([C@H](C)CO)C[C@@H]1C was read as BioA inh -5.
`C=CCn1c(NC(=O)c2ccc(Br)o2)c(S(=O)(=O)c2ccccc2)c2nc3ccccc3nc21` gave Vc quorum ag 3, BioA inh -1, FBA Mtb inh 50*, GDH-TPI counter-1 1, Mtb FBA inh conf 52* and GDH-TPI counter-2 47*.
For COc1ccc(C=O)cc1CSc1ccccn1 the results were Vc quorum ag 1, BioA inh 3, FBA Mtb inh -2 and GDH-TPI counter-1 -6.
`CCCN(C)C[C@H]1Oc2ncc(-c3ccccc3)cc2C(=O)N([C@H](C)CO)C[C@@H]1C` gave BioA inh -2.
Screening CCOC(=O)c1ccc(-c2ccc3c(=O)c4ccccc4n(C)c3c2)cc1F returned Vc quorum ag -11, BioA inh 0, FBA Mtb inh 57*, GDH-TPI counter-1 13, Mtb FBA inh conf 133* and GDH-TPI counter-2 117*.
Screening COCCN1CCC(CNCc2c(C(=O)N3CCCCC3)nc3c(C)cccn23)C1 (stereo unspecified) returned Vc quorum ag 0, FBA Mtb inh 3 and GDH-TPI counter-1 22.
`O=C(NCCCO)c1ccc2[nH]c3ccccc3c2c1` gave Vc quorum ag inactive, BioA inh -1, FBA Mtb inh 36*, GDH-TPI counter-1 2, Mtb FBA inh conf 125* and GDH-TPI counter-2 91*.
